# Source: the supplement of paper PMC10646978
# ± gives the standard deviation.
# What was measured:
# Settings in all cases: modulator concentration 10 µM
# [1] = test system: RAW-Dual (murine macrophage reporter line); assay: NF-kB reporter (SEAP) activity fold change vs agonist alone; higher = enhanced NF-kB activity
# Method in brief: (§1)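 RAW-Dual murine macrophage reporter cells were plated at 50 000 per well in 384-well plates, pin-transferred compound to 10 μM final, and pre-incubated for 1 hour at 37 °C before a PRR agonist was added and the cells incubated overnight. NF-κB activity was read from supernatant SEAP with QUANTI-Blue at 620 nm absorbance, and IRF activity from Lucia luciferase with QUANTI-Luc by luminescence. Each signal was expressed as fold change by dividing by the mean agonist-only control on the same plate. Two replicate plates were averaged, with errors obtained by propagation.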
# [2] = test system: RAW-Dual (murine macrophage reporter line); assay: IRF reporter (Lucia luciferase) activity fold change vs agonist alone; higher = enhanced IRF activity
# Method in brief: as §1
# [3] = test system: RAW-Dual (murine macrophage reporter line); assay: viability score (confluency relative to resting cells, overnight) (fraction); higher = more viable, active = viable (0.7 or more)
# Method in brief: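 Compound was added at a final 10 μM to RAW-Dual macrophages in 384-well plates and left overnight. Confluency was imaged with IncuCyte, and two masks were generated in IncuCyte software over all imaged wells. Each viability score is confluency relative to resting cells, and a compound met the cutoff only when both masks were above 70% of resting cells.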
# [4] = agonist: CpG ODN 1826 0.5 ug/mL
Structure (SMILES),"NF-kB reporter [1, 4]",NF-kB reporter ([1]; agonist: LPS 0.1 ug/mL),NF-kB reporter ([1]; agonist: MPLA […]),IRF reporter ([2]; agonist: 3'3'-cGAMP 10 ug/mL),IRF reporter ([2]; agonist: LPS 0.1 ug/mL),IRF reporter ([2]; agonist: MPLA […]),viability score [3]
COC(=O)C1=C(C)NC(=Cc2c(F)cccc2Cl)C1=O,0.944 ± 0.17,0.966 ± 0.077,0.963 ± 0.11,0.876 ± 0.023,1.23 ± 0.19,1.13 ± 0.16,0.985 (active)
O=C(c1csc(-c2ccccc2)n1)N1CCCN(C2CCC2)CC1,0.763 ± 0.041,1.17 ± 0.094,0.937 ± 0.063,0.927 ± 0.081,1.19 ± 0.13,1.24 ± 0.12,1.01 (active)
Oc1c(Cl)cc(Cl)cc1Sc1cc(Cl)cc(Cl)c1O,1.18 ± 0.11,0.917 ± 0.061,3.21 ± 0.07,0.564 ± 0.031,1.03 ± 0.16,1.1 ± 0.21,0.441 (inactive)
C1=C(c2ccccc2)Nc2nnnn2C1c1ccccc1 (stereo not drawn),0.951 ± 0.076,0.945 ± 0.077,0.996 ± 0.097,0.949 ± 0.087,1.34 ± 0.28,1.46 ± 0.36,1.01 (active)
COc1c(C)cnc(Cn2cccc(-c3nc(C)no3)c2=O)c1C,0.826 ± 0.2,0.937 ± 0.092,0.967 ± 0.061,0.95 ± 0.033,0.995 ± 0.18,1.1 ± 0.22,0.997 (active)
CC(NC(=O)C(=O)NN=Cc1ccc(Cl)cc1Cl)c1ccccc1 (stereo not drawn),0.967 ± 0.095,1.16 ± 0.077,0.953 ± 0.084,1.22 ± 0.051,1.39 ± 0.16,1.14 ± 0.11,0.991 (active)
CCc1c(C)[nH]c2c1C(=O)C(CN1CCOCC1)CC2 (stereo not drawn) [Prestw-1035],1.2 ± 0.1,0.92 ± 0.07,0.934 ± 0.027,1.03 ± 0.04,0.925 ± 0.049,0.959 ± 0.11,1 (active)
COc1ccc(CCNC2CC(=O)N(C)C2=O)cc1OC (stereo not drawn),1.08 ± 0.061,1.03 ± 0.11,0.994 ± 0.046,0.944 ± 0.07,0.998 ± 0.091,0.895 ± 0.15,0.997 (active)
O=C(NCCCn1ccc2cccnc21)c1ccccc1C(F)(F)F,0.946 ± 0.091,1.1 ± 0.092,1.03 ± 0.18,1.06 ± 0.056,1.16 ± 0.1,1.45 ± 0.15,0.978 (active)
COc1ccccc1OCC(=O)NCC1CCN(C(C)C)CC1,1.12 ± 0.062,1.07 ± 0.099,0.92 ± 0.049,1.09 ± 0.099,1.13 ± 0.21,1.05 ± 0.34,0.991 (active)
CCCOCCOC(=O)C1=C(C)NC2=C(C(=O)CCC2)C1c1ccc(F)c(F)c1 (stereo not drawn),0.971 ± 0.081,1.07 ± 0.1,0.851 ± 0.07,1.09 ± 0.042,1.41 ± 0.1,1.2 ± 0.12,1.01 (active)
CC(Cc1ccccc1)NC(=O)C1COc2ccccc2O1 (stereo not drawn),0.662 ± 0.13,1.12 ± 0.09,1.13 ± 0.14,0.979 ± 0.048,0.965 ± 0.13,1.15 ± 0.12,0.919 (active)
CCOC(=O)c1c(C)n(-c2ccccc2)c2ccc(NS(=O)(=O)c3ccccc3)cc12,0.959 ± 0.16,0.95 ± 0.075,1.04 ± 0.087,0.932 ± 0.029,1.05 ± 0.13,1.21 ± 0.17,0.808 (active)
Oc1c2c(nc3cc(-c4ccc(Cl)cc4)nn13)CCS2,1.1 ± 0.09,0.945 ± 0.12,0.973 ± 0.031,0.976 ± 0.038,0.967 ± 0.047,1.11 ± 0.14,0.998 (active)
O=C(O[C@H]1C[C@H]2CC3C[C@@H](C1)N2CC3=O)c1c[nH]c2ccccc12,0.524 ± 0.055,0.598 ± 0.1,0.693 ± 0.03,0.92 ± 0.051,0.909 ± 0.03,0.912 ± 0.084,0.998 (active)
Cc1ccc(OCCCOc2cccc3cccnc23)c(C)c1,0.854 ± 0.11,1.1 ± 0.073,1.62 ± 0.11,0.932 ± 0.07,1.26 ± 0.14,2.82 ± 0.39,0.895 (active)
O=C(NCCCn1ccc2cccnc21)c1cccc(Br)c1,0.84 ± 0.042,1.12 ± 0.088,0.937 ± 0.045,0.839 ± 0.081,1.06 ± 0.12,1.03 ± 0.23,0.98 (active)
CCOc1ccc2c(c1)C(C)=CC(C)(C)N2 [Prestw-765],0.892 ± 0.098,1.07 ± 0.055,1.11 ± 0.029,0.812 ± 0.065,0.967 ± 0.052,0.997 ± 0.082,1 (active)
CCS(=O)(=O)N1CCC2(CC1)NC(=O)N(CCOc1ccccc1)C2=O,0.871 ± 0.041,1.05 ± 0.11,1.09 ± 0.078,0.996 ± 0.047,1.43 ± 0.25,1.58 ± 0.61,0.989 (active)
O=c1c(-n2ccnn2)c[nH]n1-c1cc(N2CCOCC2)ncn1,0.74 ± 0.2,0.846 ± 0.046,0.853 ± 0.054,0.878 ± 0.04,1.09 ± 0.26,1.09 ± 0.15,1 (active)
O=C(O)CCC(=O)c1ccc(-c2ccccc2)cc1,0.806 ± 0.11,0.842 ± 0.1,0.87 ± 0.07,0.931 ± 0.049,0.984 ± 0.087,0.999 ± 0.078,0.986 (active)
COc1cc2nc(N3CCN(C(=O)c4ccco4)CC3)nc(N)c2cc1OC [Prestw-947],0.258 ± 0.041,1.09 ± 0.083,1.14 ± 0.11,1.59 ± 0.049,1.28 ± 0.18,1.48 ± 0.33,0.971 (active)
NC(=O)c1cn(Cc2c(F)cccc2F)nn1,1.01 ± 0.075,0.951 ± 0.12,1 ± 0.049,1.17 ± 0.3,0.923 ± 0.08,0.906 ± 0.12,0.999 (active)
C/C(O)=C(\C#N)C(=O)Nc1ccc(C(F)(F)F)cc1,0.861 ± 0.037,1.04 ± 0.084,1.01 ± 0.074,0.855 ± 0.044,1.24 ± 0.26,1.4 ± 0.58,1 (active)
